In all, about 360,000 compounds went through this assay and about 1,100 (0.31%) were called active. For the sample, actives were picked, then their nearest neighbours and some compounds at random. Unmarked numbers belong to inactive results. Cut-off read from the data, not from the text of the source: active = activity change below about -80%; inconclusive = mostly about -51% to -80%; inactive = weaker than that.
The molecules below were run against RAC-alpha serine/threonine-protein kinase (Homo sapiens) (UniProt P31749) (assay: HTS Assay for Inhibitors of Akt Phophorylation: Primary Screen). Settings: Neuro2A IGF-stimulated pAkt S473 HTRF, 20 min; at 50 µM, stronger effect = lower value.
From the text: The serine/threonine protein kinase Akt (protein kinase B) regulates various cellular processes, including cell survival, growth, proliferation, migration and differentiation. It has been well established that Akt is activated through two essential steps involving membrane translocation and phosphorylation. Cytosolic Akt is recruited to the plasma membrane via the interaction between the PH domain and membrane PIP3 produced by phosphoinositide-3 kinase (PI3K) upon growth factor receptor stimulation. The membrane-Akt interaction results in conformational changes of Akt, enabling its activation through phosphorylation at T308 in the kinase domain and at S473 in the C-terminal hydrophobic motif by PDK1 and mTOR-rictor complex (mTORC2), respectively. […] These findings indicate that S473 phosphorylation, as an important modulator of Akt activation, may be a valuable drug target for cell growth, survival, proliferation and differentiation. These inhibitors also may have significant therapeutic potential with fewer side effects, especially for the conditions involving hyperactive Akt signaling, such as cancer and Alzheimer's disease.
To this end, a miniaturized assay was developed to be screened against the Molecular Libraries Small Molecule Repository (MLSMR).
NIH Chemical Genomics Center [NCGC]
NIH Molecular Libraries Probe Centers Network [MLPCN]
Assay Submitter (PI): Hee-Yong Kim, National Institute on Alcohol Abuse and Alcoholism
3 uL of Neuro2A cell suspension in DMEM containing 0.5% FBS and […] antibiotics mix was plated in a white solid bottom tissue culture-treated 1536-well plate (Greiner Bio-One, Monroe, NC) at 4,500 cells per well and incubated overnight at 37 deg C. 23 nL/well of compound solutions in DMSO was added with Pintool transfer (Kalypsis, San Diego, CA) at single […] final concentration. Then, the cells were stimulated with 1.5 uL of IGF (6 nM final concentration) and incubated at 37 deg C for 20 min. The reaction was terminated by the addition of 1.5 uL blocking reagent mixed with lysis buffer (1:25 correspondingly) provided with HTRF(R) Phospho Akt (Ser473) kit (Cisbio US, Bedford, MA), with following incubation for 50 min at ambient temperature. The detection HTRF conjugates from the kit were prepared according to the protocol, pre-mixed 1:1 prior to dispensing, and 2 uL/well was added with BioRAPTR FRD dispenser (Beckman Coulter). The assay plates were incubated for 24 hours at ambient temperature, and the HTRF fluorescence was measured using Envision plate reader (PerkinElmer) with excitation at 330nm, emission at 615nm (Eu(3)-Cryptate donor signal) and 665nm (d2 acceptor signal). The ratio of […] was calculated for each well.
For `CCOC(=O)[C@]12CCCC=C1N(CCC1=CCCCC1)C(=O)[C@H](CC(=O)N1CCOCC1)C2`, the activity change was “inactive”.
For `Cc1ccc(OCc2nc(C#N)c(N3CCCC3)o2)cc1`, the activity change was -113% (active).
With `Cc1ccc(F)cc1NC(=O)Cc1nn(C)c(=O)c2ccccc12` the activity change was -106% (active).
`CC(C)(Oc1ccc(Cl)cc1)C(=O)OCC(=O)NCCc1ccc(S(N)(=O)=O)cc1` was tested, and the activity change was “inactive”.
For `O=c1[nH]n2c(=O)c3c([nH]c2c1N=Nc1ccccc1)CCC3`, the activity change was “inactive”.
`Cc1ccccc1NC(=O)c1ccccc1` was tested, and the activity change was -122% (active).
For `COC(=O)[C@]12CCCCC=C1N(Cc1ccc3c(c1)OCO3)C(=O)[C@H](CC(=O)NCc1cccs1)C2`, the activity change was “inactive”.
For `COCCNC(=O)C1C(=O)Nc2ccccc2C(=O)N1c1ccc2c(c1)OCCO2` (stereo unspecified), the activity change was “inactive”.
For `COc1ccccc1NC(=O)C1CCN(C(=O)c2ccc(C(C)(C)C)cc2)CC1`, the activity change was “inactive”.
For `O=C1C=C(c2ccc(Cl)cc2)C(=O)N1Nc1ccccc1`, the activity change was -112% (active).
With `COC(=O)[C@@]12C[C@@H](CC(=O)NCc3cccc(C(F)(F)F)c3)C(=O)N(Cc3ccco3)C1=CCC(C)(C)C2` the activity change was “inactive”.
With `CC(C)CC1(C)NC(=O)N(CC(=O)Nc2ccc3c(c2)OCCO3)C1=O` (stereo unspecified) the activity change was “inactive”.
For `CC(OC(=O)c1c(F)cccc1F)C(=O)NCCC1=CCCCC1` (stereo unspecified), the activity change was “inactive”.
In the case of `Cc1cccc(OCc2nnc(SCc3nc4cc(C(F)(F)F)ccc4c(=O)[nH]3)o2)c1`, the activity change is reported as -3.13%.
In the case of `NS(=O)(=O)c1ccc(NC(=S)NC(=O)c2cccnc2)cc1`, the activity change is reported as “inactive”.
For `CCc1nc2sc3c(Cl)ncnc3c2c2c1CCCC2`, the activity change was “inactive”.
`Cc1ccc(C(=O)NC2CCN(C(=O)Nc3ccc(F)cc3)CC2)cc1` was tested, and the activity change was “inactive”.
With `O=C(Nc1ncc2c(n1)CC(c1ccco1)CC2=O)c1ccc(Cl)cc1` (stereo unspecified) the activity change was “inactive”.
For `CCn1cc(C(=O)N2CC(C)CC(C)C2)c(=O)c2cc(S(=O)(=O)N3CCCC3)ccc21` (stereo unspecified), the activity change was “inactive”.
For `COc1ccc(C(CNC(=O)CSc2ccccc2)N2CCOCC2)cc1` (stereo unspecified), the activity change was “inactive”.
In the case of `O=C(COC(=O)c1cc2c(s1)CCCC2)NCc1ccccc1Cl`, the activity change is reported as “inactive”.
With `Cc1ccc(Nc2nc(-c3ccc(O)cc3O)cs2)nc1` the activity change was “inactive”.
`Cc1nc2c(c(C)nn2-c2ccccc2)c(C)c1C` was tested, and the activity change was “inactive”.
`Cc1ccc2c(C)c(C(=O)N3CCN(c4ccncc4)CC3)oc2c1C` was tested, and the activity change was “inactive”.
`CCOC(=O)N1CCN(C(=O)C[C@@H]2C[C@@]3(C(=O)OC)CC(C)(C)CC=C3N(Cc3ccco3)C2=O)CC1` was tested, and the activity change was “inactive”.
With `CCC(C)CN1C(=O)CN(S(C)(=O)=O)CC1(C)C(=O)Nc1ccc2c(c1)OCCO2` (stereo unspecified) the activity change was “inactive”.
Molecule `CCC(c1nnnn1Cc1ccco1)N(CCc1ccccc1)Cc1cc2cccc(C)c2[nH]c1=O` (stereo unspecified) has an activity change of -20.5%.
For `Cc1ccc(C)c(NC(=O)COC(=O)c2nn(C)c(=O)c3ccccc23)c1`, the activity change was “inactive”.
With `Cc1cccc(N(C(=O)c2csnn2)C(C(=O)NCc2ccccc2)c2ccncc2)c1` (stereo unspecified) the activity change was “inactive”.
With `COc1ccc(-n2ncc3c(N4CCc5ccccc54)ncnc32)cc1` the activity change was -95.4% (active).
For `COc1cc(OC)cc(/C(N)=N/O)c1`, the activity change was “inactive”.
For `CCN(CC)C(=O)CSc1ncnc2c1cnn2-c1ccccc1`, the activity change was -110% (active).
`COc1ccc(C)cc1NC(=O)CCS(=O)(=O)c1cccc2nonc12` showed an activity change of 16.6%.
With `S=C(NCCC1=CCCCC1)Nc1ccccc1` the activity change was -117% (active).
In the case of `CCCCCc1c(Cc2ccccc2)ncn1CCc1ccccc1OC`, the activity change is reported as “inactive”.
In the case of `NC(=O)c1c(NC(=O)CSc2nnc(-c3ccco3)n2N)sc2c1CCCC2`, the activity change is reported as “inactive”.
With `Nc1nc2ncccn2c1-c1ccccc1` the activity change was “inactive”.
In the case of `COc1cccc(N(CC(=O)N2CCc3ccccc3C2)S(C)(=O)=O)c1`, the activity change is reported as -106% (active).
In the case of `CCCc1ccc(-c2csc(NC(=O)Cc3cccs3)n2)cc1`, the activity change is reported as -105% (active).
`c1ccc(COc2nsnc2N2CCOCC2)cc1` was tested, and the activity change was “inactive”.
For `C=CCNc1nc(C)nc(OC)n1`, the activity change was “inactive”.
With `Cc1ccc2c(c1)N(CC(=O)N(Cc1ccccn1)Cc1ccco1)C(=O)C(C(C)C)O2` (stereo unspecified) the activity change was 1.92%.
With `CCOC(=O)[C@]12CCCC=C1N(CCC1=CCCCC1)C(=O)[C@H](CC(=O)NCCCCc1ccccc1)C2` the activity change was “inactive”.
`Cc1cccc(NC(=O)COC(=O)CCc2ccccc2)c1C` was tested, and the activity change was “inactive”.
With `Cc1cc(NC(=O)CSc2nc(C(C)C)nc3sc4c(c23)CCC(C)C4)no1` (stereo unspecified) the activity change was -89.6% (active).
`COc1nc(Oc2ccc(=O)n(C)n2)nc(N(C)C)n1` gave an activity change of 6.07%.
For `CCN(CC)CCCN=C(N)N`, the activity change was “inactive”.
`NC(=NC(=O)c1ccccc1)N1CCOCC1` was tested, and the activity change was “inactive”.
For `O=C(C[C@H]1CC[C@H]2[C@@H](COC[C@H](O)CN2C(=O)c2ccccn2)O1)N1CCN(c2ccccc2)CC1`, the activity change was “inactive”.
In the case of `O=C(CCn1ccc([N+](=O)[O-])n1)Nc1nccs1`, the activity change is reported as “inactive”.
For `CC(=O)NS(=O)(=O)c1ccc(NC(=O)/C=C/c2ccccc2Cl)cc1`, the activity change was “inactive”.

From PubChem BioAssay AID651550 (National Center for Advancing Translational Sciences (NCATS), 2012)
% is set by controls: 0 for no effect and ±100 for the full control effect.
